Giardia kill = Small Molecules that selectively kill Giardia lamblia: qHTS | Giardia lamblia trophozoite viability | activity change, % at 7.66 µM, hits read low | 340,000 tested, 0.15% active; in the data active means activity change below about -80%; inconclusive means between about -30% and that limit;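 further: parasites exposed to compound for two days anaerobically before the ATP read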
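Trophozoites 100 cells/well + cpd; 48 hrs, 37 deg C, anaerobic. ATPLite 1-Step added, 15-30 min RT, luminescence read (ATP-based viability).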
RORg inh = qHTS for inhibitors of ROR gamma transcriptional activity; Nuclear receptor ROR-gamma (Mus musculus), P51450; Drosophila S2 Gal4-RORgamma UAS-luciferase reporter, 20 h; Potency, µM (top dose mostly 53.6 µM), most hits filed as inhibitors; 310,000 tested, 5.4% active; further: nearly all actives have a fitted effect of over 60% in size
Target sequence (P51450 whole entry, looked up, the tested form may be a part): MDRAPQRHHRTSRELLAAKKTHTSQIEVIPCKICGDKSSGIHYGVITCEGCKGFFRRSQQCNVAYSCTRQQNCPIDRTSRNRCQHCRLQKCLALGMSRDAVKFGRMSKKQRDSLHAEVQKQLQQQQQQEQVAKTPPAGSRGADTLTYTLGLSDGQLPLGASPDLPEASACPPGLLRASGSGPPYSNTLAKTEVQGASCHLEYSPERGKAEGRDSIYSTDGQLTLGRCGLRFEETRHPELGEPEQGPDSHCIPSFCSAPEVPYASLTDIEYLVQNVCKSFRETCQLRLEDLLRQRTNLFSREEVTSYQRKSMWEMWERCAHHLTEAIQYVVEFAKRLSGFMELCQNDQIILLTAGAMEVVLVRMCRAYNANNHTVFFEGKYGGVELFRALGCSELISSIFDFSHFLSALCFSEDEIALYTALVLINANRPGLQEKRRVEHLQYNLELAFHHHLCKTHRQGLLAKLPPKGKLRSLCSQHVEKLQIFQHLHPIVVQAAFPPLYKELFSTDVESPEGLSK
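Compounds are pin-transferred onto Drosophila Schneider cells expressing a copper-inducible Gal4–ROR gamma transactivation domain fusion. After 1 hr, copper sulfate is added to 700 uM final; luciferase is read 20 hr later.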
SW480 rereplic = A quantitative high throughput screen for small molecules that induce DNA re-replication in SW480 colon adenocarcinoma cells; SW480 DNA re-replication, Hoechst DNA content imaging, 48 h; Potency, µM (top dose mostly 46.1 µM), hits mostly activators; 340,000 tested, 1.8% active; further: nearly all actives have a fitted effect of over 55% in size
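Per well, 250 cells were exposed to pinned compound for 48 hr. Nuclear DNA was visualised with Hoechst (40 min, 37 C) and total object intensity recorded by fluorescence scanning.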
BCR signal inh = qHTS Assay to Find Inhibitors of Chronic Active B-Cell Receptor Signaling | Potency, µM (series often up to 46.1 µM), most hits filed as inhibitors | 340,000 tested, 0.05% active | ABC-DLBCL IkBa-CBG/CBR reporter, luminescence ratio, 4 h; active means well fitted inhibition curve with a large enough effect in the signal ratio, with a control signal flat, not every such curve was filed as active; inconclusive means small, poorly fitted or top-dose-only effect, or effect the other way, or a change in a side signal; the % refers to the signal ratio
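Cell line TMD8 (human ABC DLBCL), stably expressing tet-inducible CBG68-IkBa fusion and CBR; IMDM/0.5% FBS; cpd up to 46 uM; dox induction, 4 h, 37C/5% CO2; dual luminescence; green/red ratio; MG132 control.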
MCF10A rerep = A quantitative high throughput screen for small molecules that induce DNA re-replication in MCF 10a normal breast cells; MCF 10A DNA re-replication, Hoechst nuclear intensity, 48 h; Potency, µM (top dose mostly 46.1 µM), usual class: activators; 350,000 tested, 2.9% active; further: nearly all actives have a fitted effect of over 50% in size
Gal4-VP16 FLuc = VP16 counterscreen qHTS for inhibitors of ROR gamma transcriptional activity; Drosophila S2 Gal4-VP16 UAS-luciferase, luminescence, 20 h; Potency, µM (series often up to 53.6 µM), actives largely listed as inhibitors; 310,000 tested, 3.5% active;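 further: Gal4-VP16 expression switched on by copper sulfate through the metallothionein promoter; nearly all actives have a fitted effect of over 50% in size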
Each line names hits and unclear results; the compound was inactive in the other large screens. Hits are enriched below; roughly 8.3% of the tested compounds scored in any of these assays. Unless noted, the call rests on the fitted dose curve; in most records, active means well fitted curve in the direction sought with a large enough effect; inconclusive means small, poorly fitted or top-dose-only effect, or another doubt; inactive means no such curve, though single readings can be large; an effect the other way counts as inactive or inconclusive.

Cc1ccc(/C=N/NC(=O)CCCOc2ccc(Cl)cc2Cl)cc1[N+](=O)[O-]	BCR signal inh inconclusive, MCF10A rerep inconclusive
CCN(CC(=O)NCc1ccc(F)cc1)C(=O)/C=C/c1cc(OC)ccc1OC	Giardia kill inconclusive, RORg inh inconclusive
O=C(N/N=C/c1ccccn1)c1cc(-c2ccc3ccccc3c2)n[nH]1	RORg inh 15.8µM, SW480 rereplic inconclusive, BCR signal inh inconclusive, MCF10A rerep inconclusive, Gal4-VP16 FLuc 15.8µM
CNC(=O)c1[nH]cnc1C(=O)N[C@@H](C)C(=O)OC(C)(C)C	MCF10A rerep inconclusive
O=C(NCCc1ccccc1)Nc1ccc(Cl)cc1	BCR signal inh inconclusive
CCC(Sc1nc2ccccc2o1)C(=O)Nc1nnc(C)s1 (stereo not drawn)	RORg inh 12.6µM, BCR signal inh inconclusive, MCF10A rerep inconclusive, Gal4-VP16 FLuc inconclusive
Cc1nn(CC(C)C)c(Cl)c1C(=O)N(c1ccc(Cl)cc1F)S(C)(=O)=O	BCR signal inh inconclusive, MCF10A rerep 20.6µM
N/C(Cc1ccc([N+](=O)[O-])cc1)=N\OC(=O)C(c1ccccc1)c1ccccc1	RORg inh inconclusive, Gal4-VP16 FLuc 10µM
Cc1ccc(-c2noc(CNC(=O)c3ccc4c(c3)OCO4)n2)cc1	MCF10A rerep inconclusive
COc1ccccc1N(CC(=O)Nc1ccc2c(c1)OCCO2)S(=O)(=O)c1ccc(C)cc1	BCR signal inh inconclusive
CCOC(=O)c1c(C)n(-c2ccc(C)cc2)c2c(C(C(C)=O)C(=O)O)c(Br)c(O)c(O)c12 (stereo not drawn)	SW480 rereplic inconclusive
CCS(=O)(=O)c1ncc(Cl)c(C(=O)Nc2ccc(S(=O)(=O)N3CCC(C)CC3)cc2)n1	RORg inh 3.16µM, SW480 rereplic inconclusive, BCR signal inh inconclusive, MCF10A rerep 1.84µM, Gal4-VP16 FLuc 4.47µM
Cc1cc(C)cc(OCC(=O)OC(C)C(=O)Nc2c(C)n(C)n(-c3ccccc3)c2=O)c1 (stereo not drawn)	none (no result: RORg inh, Gal4-VP16 FLuc)
O=C(Nc1ccc([N+](=O)[O-])cc1)c1cncc(Br)c1	none
COc1ccccc1CNC(=O)C1CCC1	none
COc1ccc(-c2nc3ccccc3n2Cc2ccc(C)cc2)cc1	RORg inh 13µM, MCF10A rerep inconclusive, Gal4-VP16 FLuc inconclusive (no result: BCR signal inh)
CC1(C)Cc2c(C#N)c(NCCN3CCOCC3)nc(-c3ccccc3)c2CO1	SW480 rereplic 7.31µM
COc1cccc(/C=N/Nc2ncnc3scc(-c4ccccc4)c23)c1OC	RORg inh 3.98µM, SW480 rereplic inconclusive, BCR signal inh inconclusive, MCF10A rerep inconclusive, Gal4-VP16 FLuc 3.16µM
CCOc1cccc2sc(N(CCCN(C)C)C(=O)c3ccc(S(=O)(=O)N(CC)Cc4ccccc4)cc3)nc12	RORg inh inconclusive, BCR signal inh inconclusive, MCF10A rerep inconclusive, Gal4-VP16 FLuc 22µM
CCCCNC(=O)c1cc2c(=O)n3cccc(C)c3nc2n(Cc2ccncc2)c1=N	none
O=c1c2ccccc2nc(/C=C/c2c[nH]c3ccccc23)n1-c1ccc([N+](=O)[O-])cc1	none
Cc1cccc(N2CCN(S(=O)(=O)c3ccc(-c4ccc(=O)[nH]n4)o3)CC2)c1C	SW480 rereplic inconclusive, MCF10A rerep 20.6µM, Gal4-VP16 FLuc inconclusive
C(=N\Nc1nc(-c2ccccn2)nc2ccccc12)/c1ccccc1	RORg inh 0.089µM, BCR signal inh inconclusive, Gal4-VP16 FLuc 0.5µM (no result: SW480 rereplic, MCF10A rerep)
O=C(O)c1ccc(N/N=C/C(Br)=C/c2ccccc2)cc1	RORg inh 8.91µM, SW480 rereplic inconclusive, BCR signal inh inconclusive, MCF10A rerep inconclusive, Gal4-VP16 FLuc 10µM
CCOC(=O)CN1C(=O)S/C(=C\c2ccc(-c3ccc(C(=O)O)c(Cl)c3)o2)C1=O	SW480 rereplic 0.651µM, BCR signal inh inconclusive, MCF10A rerep 23.1µM
CC(=O)NC(c1ccccc1)c1cc(Cl)c2cccnc2c1O (stereo not drawn)	RORg inh 1.41µM, SW480 rereplic inconclusive, MCF10A rerep inconclusive, Gal4-VP16 FLuc 1.12µM
CC1(C)CC[C@]2(C(=O)O)CC[C@]3(C)C(=CCC4[C@@]5(C)CC[C@H](O)C(C)(C)C5CC[C@]43C)C2C1 (stereo partly drawn)	Giardia kill inconclusive, RORg inh 6.31µM
CCCCCCCCOc1ccccc1C(=O)Nc1ccc(C(=O)OCC[N+](C)(CC)CC)cc1	MCF10A rerep 27µM (no result: Giardia kill, BCR signal inh)
Cc1ccc(Cl)cc1NC1=C/C(=N\S(=O)(=O)c2cccs2)c2ccccc2C1=O	SW480 rereplic 2.91µM, BCR signal inh inconclusive, MCF10A rerep 0.651µM, Gal4-VP16 FLuc 5.01µM
Cc1c(CCOC(=O)c2cc([N+](=O)[O-])cc([N+](=O)[O-])c2)sc[n+]1CC(=O)c1ccccc1	Gal4-VP16 FLuc inconclusive
Cc1c(O)c(CN2CCCCC2)cc2c1oc(=O)c1ccccc12	none
Cc1ccnc(NC(=O)c2ccc(C(=O)c3ccccc3)cc2)c1	Giardia kill inconclusive, BCR signal inh inconclusive, MCF10A rerep inconclusive (no result: RORg inh, Gal4-VP16 FLuc)
Cc1ccc(NC(=S)c2ccncc2)cc1	SW480 rereplic inconclusive
O=[N+]([O-])c1cccnc1N1CCC(c2cc(-c3ccc(Cl)cc3Cl)n[nH]2)CC1	SW480 rereplic inconclusive, MCF10A rerep inconclusive, Gal4-VP16 FLuc inconclusive
O=C(O)C1CCN(S(=O)(=O)c2cccc3nonc23)CC1	none
COc1ccc(-c2cc(C(=O)Nc3nc4ccccc4s3)c3ccccc3n2)cc1OC	SW480 rereplic inconclusive, MCF10A rerep 2.91µM
Cc1ccc([N+](=O)[O-])cc1S(=O)(=O)N(C)C	none (no result: Giardia kill, SW480 rereplic, BCR signal inh, MCF10A rerep)
COc1cc2ccc(=O)oc2c(O)c1OCC=C(C)C	SW480 rereplic 2.06µM
Cc1ccc(NC(=O)CN2C(=O)S/C(=C\c3ccc(-c4cccc(C(=O)O)c4C)o3)C2=O)cc1C	SW480 rereplic inconclusive, MCF10A rerep 12.6µM

Bioassay records: PubChem BioAssay, National Center for Advancing Translational Sciences (NCATS)
